In experiment [1] the target is Nuclear receptor coactivator 1 (Homo sapiens) (UniProt Q15788). Kind of experiment: NCOA1 GAL4-fusion reporter inhibition – cell-based, luminescence, quadruplicate, confirmation (AID 588820).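 Note: 0% = DMSO wells and 100% = gossypol 36 µM treated wells.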 As to conditions: HEK293 GAL4-SRC1 luciferase reporter, at 3.6 µM, hits give high values. (In general: Reporter assays use an easily measured gene product as a stand-in for the process of interest.)

A short description of experiment [2]: repression of VP16-driven luciferase reporter – cell-based, luminescence, high throughput, counter-screen for SRC1 inhibitor project (AID 588824; in the data active = inhibition above about 25%). As to conditions: cell-based VP16 transactivation luciferase luminescence; at 3.6 µM; hits give high values.

In general, inhibition refers to the drop in the measured response relative to a control, in per cent.

Calls of active or inactive are those of the source.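 Rule for the calls, unless noted: active = mean inhibition above 46.68%, the untreated control wells mean plus 3 SD; inactive = the rest.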

Chain of Nuclear receptor coactivator 1 (Homo sapiens) (Q15788 whole entry, looked up, the tested form may be a part): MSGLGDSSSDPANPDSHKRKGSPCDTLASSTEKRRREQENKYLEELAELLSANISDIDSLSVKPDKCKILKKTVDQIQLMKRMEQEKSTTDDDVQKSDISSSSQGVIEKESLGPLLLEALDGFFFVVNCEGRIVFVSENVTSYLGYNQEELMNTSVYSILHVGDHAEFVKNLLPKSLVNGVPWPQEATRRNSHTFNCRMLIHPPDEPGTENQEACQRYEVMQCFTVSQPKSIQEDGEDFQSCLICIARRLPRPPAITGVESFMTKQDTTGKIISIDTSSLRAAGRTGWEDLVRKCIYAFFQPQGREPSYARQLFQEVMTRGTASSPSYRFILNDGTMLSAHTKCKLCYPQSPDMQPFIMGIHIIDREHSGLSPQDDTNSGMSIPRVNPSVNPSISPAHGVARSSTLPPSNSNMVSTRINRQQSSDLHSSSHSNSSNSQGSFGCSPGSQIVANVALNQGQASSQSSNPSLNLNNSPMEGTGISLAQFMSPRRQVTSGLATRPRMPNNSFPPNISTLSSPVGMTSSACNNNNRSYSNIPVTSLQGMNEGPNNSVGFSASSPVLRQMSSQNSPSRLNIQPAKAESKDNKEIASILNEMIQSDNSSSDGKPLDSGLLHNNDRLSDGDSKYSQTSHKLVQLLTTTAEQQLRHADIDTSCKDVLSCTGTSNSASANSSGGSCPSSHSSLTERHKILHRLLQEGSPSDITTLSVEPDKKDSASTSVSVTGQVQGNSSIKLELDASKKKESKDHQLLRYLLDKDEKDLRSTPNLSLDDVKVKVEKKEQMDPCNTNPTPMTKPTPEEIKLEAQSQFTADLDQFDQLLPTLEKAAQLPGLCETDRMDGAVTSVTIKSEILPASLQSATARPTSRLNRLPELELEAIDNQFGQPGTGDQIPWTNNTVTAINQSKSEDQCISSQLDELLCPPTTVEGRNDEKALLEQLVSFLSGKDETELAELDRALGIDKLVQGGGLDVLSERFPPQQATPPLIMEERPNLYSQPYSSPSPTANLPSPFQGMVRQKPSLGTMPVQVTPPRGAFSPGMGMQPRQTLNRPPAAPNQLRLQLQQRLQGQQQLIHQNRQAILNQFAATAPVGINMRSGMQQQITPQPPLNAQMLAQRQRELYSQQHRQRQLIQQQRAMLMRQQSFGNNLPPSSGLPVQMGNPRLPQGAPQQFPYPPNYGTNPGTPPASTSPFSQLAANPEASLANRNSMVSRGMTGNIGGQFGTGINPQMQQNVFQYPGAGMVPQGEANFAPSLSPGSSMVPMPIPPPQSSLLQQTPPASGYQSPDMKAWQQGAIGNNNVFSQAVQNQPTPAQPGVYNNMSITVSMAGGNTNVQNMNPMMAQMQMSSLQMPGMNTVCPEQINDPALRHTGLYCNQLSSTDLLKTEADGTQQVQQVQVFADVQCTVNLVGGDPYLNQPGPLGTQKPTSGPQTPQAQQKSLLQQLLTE

With `O=C(O)CC1S/C(=N\N=C2CCCCCC2)N(c2ccccc2)C1=O` (centres undefined), the inhibition was -22.2% (inactive) in experiment [1] and -9.41% (inactive) in experiment [2].
The corresponding values for `CN1CCN(CCC(=O)N/N=C/c2cc3c(cc2[N+](=O)[O-])OCO3)CC1` are -2.3% (inactive) and -2.21% (inactive).
As for `Cc1cc(NC(=O)C(Cl)c2ccccc2)no1` (centres undefined), the inhibition in experiment [1] was -11.5% (inactive); in experiment [2], 3.89% (inactive).
For the compound `CCN1CCN(c2ccc(S(=O)(=O)N3CCCCC3)cc2NC(=O)c2cccc(Cl)c2)CC1`, the results for the inhibition in experiment [1] and in experiment [2] were -2.97% (inactive) and -2.54% (inactive), respectively.
Turning to `COCCn1c(SCC(=O)Nc2cccc(NC(C)=O)c2)nc2c([nH]c3ccccc32)c1=O`, the results for the inhibition in experiment [1] and in experiment [2] were -31.7% (inactive) and -16.2% (inactive), respectively.
Take `C=CCn1c(SCC(=O)Nc2ccccc2F)nc2ccccc2c1=O`: the results for the inhibition in experiment [1] and in experiment [2] were 2.78% (inactive) and -1.24% (inactive), respectively.
The corresponding values for `CCc1ccc(CN(C)C(=O)C2CCC(=O)N(CC3CCCCC3)C2)cc1` (centres undefined) are -5.12% (inactive) and 2.92% (inactive).
As for `COc1ccc(NC(=O)COc2ccccc2Cc2ccccc2)cc1S(N)(=O)=O`, the inhibition in experiment [1] is 38.1% (inactive); in experiment [2] it was 32.3% (active).
With `COc1cc(OC)cc(C(=O)NNC(=O)c2ccccn2)c1`, the inhibition in experiment [1] is 10.7% (inactive); in experiment [2], 2.65% (inactive).
As to `CC(=O)c1cn(CC(=O)Nc2cccc(C)c2C)c2ccccc12`, the inhibition is -15.8% (inactive) in experiment [1] and 13% (inactive) in experiment [2].
Regarding `COc1ccccc1/C=N/NC(=O)CN(C1=NS(=O)(=O)c2ccccc21)c1ccccc1`, the inhibition is -2.78% (inactive) in experiment [1] and 0.92% (inactive) in experiment [2].
For the compound `O=C(NCc1ccco1)c1cccc(NC(=O)c2ccco2)c1`, the inhibition in experiment [1] was 28.5% (inactive); in experiment [2], 50% (active).
For `CC(=O)NC(c1cc(Cl)c2cccnc2c1O)C1CC1` (centres undefined), the figures for the inhibition in experiment [1] and in experiment [2] were 30.9% (inactive) and 8.51% (inactive), respectively.
On to `Cn1c(/C=N/NC(=O)c2ccccc2Br)nc2ccccc21`, for which the inhibition in experiment [1] was 4.29% (inactive); in experiment [2], 15.7% (inactive).
The corresponding values for `COc1cccc(-c2cc(C(=O)Nc3cc(C)n(Cc4ccc(Cl)cc4)n3)no2)c1` are 1.04% (inactive) and 18.9% (inactive).
Take `COc1ccc(C[C@H]2COC(=O)[C@@H]2Cc2ccc(OC3OC(CO)C(O)C(O)C3O)c(OC)c2)cc1OC` (some centres undefined): the values for the inhibition in experiment [1] and in experiment [2] were 9.39% (inactive) and 31% (active), respectively.
With `CC1(C(=O)NS(=O)(=O)Cc2cccc(Cl)c2)CCN1C(=O)Cc1ccc(-c2ccccc2)cc1` (centres undefined), the figures for the inhibition in experiment [1] and in experiment [2] were -5.52% (inactive) and -14.3% (inactive), respectively.
